Screens: PubChem BioAssay, several laboratories
AMPAR-TARP mod: modulates AMPAR-stargazin complexes. O88602+P19491. HEK293 GluA2+stargazin, membrane potential dye (FDSS), glutamate EC50; hits were called plate by plate, in both directions. calls only at 30 µM. hit rate 3.5% among 40,000. AID 1259245;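 active = any of four per-well response measures lying three or more SD from its plate-wide compound average, in either direction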
GIRK2 activator: Activates human GIRK2-containing potassium channels; HEK293 GIRK2/NPY4 cells, thallium flux fluorescence; activation (% efficacy), % for hits at 37.5 µM; 34,000 tested, under 10 active; AID 1259324;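 active = primary screen hit, no activity in plain HEK293 cells, and in GIRK2-only cells above 5% efficacy rising with concentration; inactive = the rest, including fluorescent compounds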;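 also: efficacy is normalized control-subtracted fluorescence 15 s after thallium addition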
* marks the source's active call; other numbers are inactive results; i = inactive; x = not tested or not shown; + = active, no number. The sample as a whole holds a higher share of hits than the screen did.

SMILES | AMPAR-TARP mod | GIRK2 activator
CC(C)NC(=O)C(=O)NCC(=O)N1CCOC(c2ccccc2)C1 (stereo not given) | x | i
Cc1ccccc1OCC(O)Cn1c(N2CCCC2)nc2c1c(=O)n(C)c(=O)n2C (stereo not given) | i | x
COc1ccc(C2(CNS(=O)(=O)c3cc(C)ccc3OC)CCOCC2)cc1 | i | x
O=C(Cc1ccc(F)cc1)NCCC(O)c1ccccc1 (stereo not given) | i | i
CNC(=O)Cc1csc(Nc2cccc(Cl)c2)n1 | i | i
Cc1cc(OCC(=O)Nc2cccc(Cl)c2C)nc(N2CCc3ccccc3C2)n1 | i | i
CC(C)Sc1ccc(CC(=O)N2CCC(c3nnc(C(C)C)o3)CC2)cc1 | + | i
Cn1c(O)c(N=Nc2nc3c(c(=O)[nH]c(=O)n3C)n2CCCOc2ccccc2)c(=O)n(C)c1=O | i | x
COc1ccc(CCS(=O)(=O)NCC(O)c2ccc(C(F)(F)F)cc2)cc1 (stereo not given) | + | i
COc1ccc(-c2ccc(SCC(=O)Nc3ccccc3Cl)nn2)cc1OC | + | x
COc1ccc(S(=O)(=O)CC(=O)N2CCN(c3nc4c(C)ccc(Cl)c4s3)CC2)cc1 | i | x
Cc1cc(C)c2c(n1)nn1c(N3CCN(Cc4ccccc4)CC3)cc(C)nc21 | + | i
CCOc1ccc2nc(N(CCN3CCOCC3)C(=O)c3ccc(S(C)(=O)=O)cc3)sc2c1 | + | x
COc1cccc2sc(N(CCN(C)C)C(=O)c3cc(C)nn3C)nc12 | + | i
CCc1ccc(S(=O)(=O)Nc2ccc(C)c(N3CCCC3=O)c2)s1 | i | i
CCn1c(-n2nc(C)cc2C)nc2c1c(=O)n(CCOC)c(=O)n2C | i | x
O=C(NCC1(O)CCc2ccccc21)Nc1ccccc1Cl (stereo not given) | i | i
O=C(Nc1ccc(S(=O)(=O)NC2CCCCC2)cc1)C1CCCO1 (stereo not given) | + | i
COc1ccccc1-c1c(C)nn2c(N3CCN(Cc4ccccc4)CC3)cc(C)nc12 | i | i
Cn1c(=O)c2c(ncn2CC(=O)NCc2ccsc2)n(C)c1=O | i | x
COc1ccc(OCC(=O)Nc2ccc(CC(=O)N3CCOCC3)cc2)cc1 | + | i
COCCn1c(C(=O)Nc2ccccc2)cc2c(=O)n(C)c(=O)n(C)c21 | i | i
COCCNC(=O)Cn1nc2c(c1NC(=O)C1(c3ccc(Cl)cc3)CCCC1)CSC2 | + | i
CCCc1c(C(=O)NCc2ccccc2OC)nnn1-c1ccccc1 | i | i
Cc1ccc(OCCCC(=O)Nc2nccs2)c(C)c1 | i | i
SMILES | AMPAR-TARP mod | GIRK2 activator
N#C/C(=C\N1CCN(Cc2ccccc2)CC1)C(=O)Nc1ccc(F)cc1 | i | i
O=C(CSc1ccc(F)cc1)N(CCc1ccccc1)Cc1ccccn1 | i | i
CCc1ccc(S(=O)(=O)Nc2ccc3c(c2)N(C(=O)C2CCCC2)CC3)s1 | i | i
CC(C)Sc1cccc(C(=O)Nc2nnc(-c3cccs3)o2)c1 | i | x
O=S(=O)(NC1CCCC1)c1cccc2cnccc12 | + | i
Cc1ccc(Cn2cc(C(=O)Nc3ccc(F)cc3F)ccc2=O)cc1 | i | i
Cc1ccc(C)c(N2C(=O)N(Cc3ccc(Br)cc3F)C3CS(=O)(=O)CC32)c1 (stereo not given) | i | x
Cc1cc(C)c(N2CCN(C(=O)c3cc4cc(Br)ccc4oc3=O)CC2)c(C)c1 | + | i
CCOC(=O)COc1ccc2c(=O)c(-c3ccccc3)c(C)oc2c1 | i | x
CC1(C)CC(=O)C2=C(C1)NC1=C(C(=O)CC(C)(C)C1)C2c1cccs1 | i | i
Cc1ccc(N2CCN(c3ccc(S(=O)(=O)c4ccccc4)nn3)CC2)c(C)c1 | i | i
Cn1c(=O)c2cc(C(=O)NCCCN3CCCC3=O)sc2n(C)c1=O | + | i
CCN(CC)C(=O)Oc1ccc2c(=O)c(-c3ccccc3)c(C)oc2c1 | i | x
O=C1NC(=O)C2(CCN(S(=O)(=O)c3ccc4cccc5c4c3CC5)CC2)N1 | i | i
NC(=O)c1ccccc1NC(=O)/C=C/c1ccco1 | i | i
COc1ccc(-c2nnc(NC(=O)c3cccc(Cl)c3)o2)cc1OC | i | i
O=c1c2c3c(sc2ncn1/N=C/c1cccnc1)CCC3 | + | x
Cc1ccc(S(=O)(=O)/C(C#N)=C/N2CCN(Cc3ccccc3)CC2)cc1C | + | i
O=C(CSc1ccc(NC(=O)c2cccs2)nn1)OCc1ccccc1 | i | i
COCCCNC(=O)c1cc2c(=O)n3cc(C)ccc3nc2n1C | i | i
O=C(COc1ccccc1)N1CCC(CNS(=O)(=O)c2c(F)cccc2F)CC1 | i | i
Cn1c(=O)c2c(SCC(=O)N3CCCCCC3)ccnc2n(C)c1=O | i | x
C=CCSc1ccnc2c1c(=O)n(C)c(=O)n2C | + | x
Cc1cc(C)c(NC2=C/C(=N/S(=O)(=O)c3cccs3)c3ccccc3C2=O)c(C)c1 | + | x
Cc1c(Cl)cccc1NC(=O)c1ccc(=O)n(Cc2cccc([N+](=O)[O-])c2)c1 | i | i
